# In publication PMC7862700, “An all-to-all approach to the identification of sequence-specific readers for epigenetic DNA modifications on cytosine”:
# Key:
# Experiment in all cases: DAPPL (digital affinity profiling via proximity ligation, sequencing); 10 mM Tris-HCl pH 7.5, 50 mM NaCl, 1 mM DTT, 4% glycerol, room temperature, 30 min; GST-TFs on glutathione beads, 16-mer random dsDNA library, 0.1% formaldehyde crosslink after washing; high values mean tight binding
# Details in all cases: protein: recombinant; tags: N-terminal GST; dsDNA, one strand shown
# ELK1 = target: T1, ELK1 (Homo sapiens, UniProt P19419 1-428)
# T1 sequence: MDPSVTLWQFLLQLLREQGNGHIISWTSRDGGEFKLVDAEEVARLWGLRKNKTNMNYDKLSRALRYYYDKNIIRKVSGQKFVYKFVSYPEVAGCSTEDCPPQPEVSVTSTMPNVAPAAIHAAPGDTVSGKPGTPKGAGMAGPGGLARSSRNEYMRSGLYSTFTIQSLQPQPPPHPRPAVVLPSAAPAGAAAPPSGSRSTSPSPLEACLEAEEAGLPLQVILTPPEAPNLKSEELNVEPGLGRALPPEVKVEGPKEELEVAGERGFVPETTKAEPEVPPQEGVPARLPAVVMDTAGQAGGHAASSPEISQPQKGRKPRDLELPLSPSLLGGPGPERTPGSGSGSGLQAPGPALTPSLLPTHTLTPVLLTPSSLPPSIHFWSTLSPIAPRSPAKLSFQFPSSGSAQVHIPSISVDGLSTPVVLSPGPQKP
# Method in brief: (§1)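 After expression in yeast as GST fusions, human transcription factors were bound to glutathione beads, DNA-barcoded and mixed with a tag-only sample. The pools were incubated with 200 nmole of a 16-mer random double-stranded DNA library in Tris/NaCl/DTT/glycerol buffer (30 min, room temperature), washed and crosslinked with 0.1% formaldehyde. Proximity ligation with BsaI/T4 ligase ran for 1 h at 37 °C, before PCR amplification and sequencing on an Illumina NextSeq500. Binding signal is a hexamer's read frequency for a factor divided by its frequency for the tag-only sample.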
# GABPA = target: T2, GABPA (Homo sapiens, UniProt Q06546 1-454)
# T2 sequence: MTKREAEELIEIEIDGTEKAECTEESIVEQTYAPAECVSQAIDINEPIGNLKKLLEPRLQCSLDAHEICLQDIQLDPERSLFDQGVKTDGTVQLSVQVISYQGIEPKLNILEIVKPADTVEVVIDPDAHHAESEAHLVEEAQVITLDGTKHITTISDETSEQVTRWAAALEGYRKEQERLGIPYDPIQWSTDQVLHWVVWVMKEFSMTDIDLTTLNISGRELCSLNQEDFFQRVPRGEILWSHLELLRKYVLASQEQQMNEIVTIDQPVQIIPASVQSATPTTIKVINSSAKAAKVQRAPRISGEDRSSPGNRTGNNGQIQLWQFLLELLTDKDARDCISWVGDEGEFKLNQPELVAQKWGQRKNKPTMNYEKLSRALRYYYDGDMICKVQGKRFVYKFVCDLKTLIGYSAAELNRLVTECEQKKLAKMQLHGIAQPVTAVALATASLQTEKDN
# Method in brief: as §1
# ELF1 = ELF1 (Homo sapiens, UniProt P32519 1-619)
# Method in brief: as §1
# EHF = target: T3, EHF (Homo sapiens, UniProt Q9NZC4 1-300)
# T3 sequence: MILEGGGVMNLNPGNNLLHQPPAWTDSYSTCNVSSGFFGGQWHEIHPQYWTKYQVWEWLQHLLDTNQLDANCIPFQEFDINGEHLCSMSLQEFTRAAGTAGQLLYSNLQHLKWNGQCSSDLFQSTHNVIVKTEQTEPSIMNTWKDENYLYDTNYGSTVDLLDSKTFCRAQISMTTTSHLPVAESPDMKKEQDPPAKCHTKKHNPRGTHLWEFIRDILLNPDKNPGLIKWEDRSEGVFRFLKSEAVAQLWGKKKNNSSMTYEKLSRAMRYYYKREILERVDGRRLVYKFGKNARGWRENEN
# Method in brief: as §1
# SPIB = SPIB (Homo sapiens, UniProt Q01892 1-262)
# Method in brief: as §1
# ETV5 = ETV5 (Homo sapiens, UniProt P41161 1-510)
# Method in brief: as §1
# SPIC = target: T4, SPIC (Homo sapiens, UniProt Q8N5J4 1-248)
# T4 sequence: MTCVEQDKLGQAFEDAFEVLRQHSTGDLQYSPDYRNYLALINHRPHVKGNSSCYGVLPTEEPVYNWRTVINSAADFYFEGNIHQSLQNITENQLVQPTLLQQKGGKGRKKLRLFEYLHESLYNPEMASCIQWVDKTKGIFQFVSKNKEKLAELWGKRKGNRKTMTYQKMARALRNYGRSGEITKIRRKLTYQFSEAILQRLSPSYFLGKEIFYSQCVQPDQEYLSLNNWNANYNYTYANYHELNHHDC
# Method in brief: as §1
# ELF4 = ELF4 (Homo sapiens, UniProt Q99607 1-663)
# Method in brief: as §1
# ELK4 = target: T5, ELK4 (Homo sapiens, UniProt P28324-2 1-405)
# T5 sequence: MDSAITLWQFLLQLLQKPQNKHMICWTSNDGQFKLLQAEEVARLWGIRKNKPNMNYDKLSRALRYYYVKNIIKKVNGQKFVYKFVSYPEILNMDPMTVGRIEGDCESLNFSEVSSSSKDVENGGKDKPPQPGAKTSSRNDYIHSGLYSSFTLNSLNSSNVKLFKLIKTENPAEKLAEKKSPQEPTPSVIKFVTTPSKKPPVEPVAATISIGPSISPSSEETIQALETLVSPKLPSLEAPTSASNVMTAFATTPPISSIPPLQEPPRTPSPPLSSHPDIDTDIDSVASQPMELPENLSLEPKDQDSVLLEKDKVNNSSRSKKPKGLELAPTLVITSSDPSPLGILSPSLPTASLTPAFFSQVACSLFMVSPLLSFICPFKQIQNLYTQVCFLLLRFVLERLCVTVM
# Method in brief: as §1
# ELF3 = target: T6, ELF3 (Homo sapiens, UniProt P78545 1-371)
# T6 sequence: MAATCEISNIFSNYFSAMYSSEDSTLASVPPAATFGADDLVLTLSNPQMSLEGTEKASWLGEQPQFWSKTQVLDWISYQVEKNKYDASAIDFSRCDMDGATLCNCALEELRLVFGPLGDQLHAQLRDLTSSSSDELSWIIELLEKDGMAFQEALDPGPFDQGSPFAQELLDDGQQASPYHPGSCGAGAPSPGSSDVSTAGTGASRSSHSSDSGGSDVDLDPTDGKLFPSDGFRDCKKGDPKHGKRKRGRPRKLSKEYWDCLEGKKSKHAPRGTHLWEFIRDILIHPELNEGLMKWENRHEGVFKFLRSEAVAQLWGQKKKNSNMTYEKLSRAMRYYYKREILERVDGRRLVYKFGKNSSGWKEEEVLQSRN
# Method in brief: as §1
# ETV1 = ETV1 (Homo sapiens, UniProt P50549 1-477)
# Method in brief: as §1
# ETV3L = target: T7, ETV3L (Homo sapiens, UniProt Q6ZN32 1-361)
# T7 sequence: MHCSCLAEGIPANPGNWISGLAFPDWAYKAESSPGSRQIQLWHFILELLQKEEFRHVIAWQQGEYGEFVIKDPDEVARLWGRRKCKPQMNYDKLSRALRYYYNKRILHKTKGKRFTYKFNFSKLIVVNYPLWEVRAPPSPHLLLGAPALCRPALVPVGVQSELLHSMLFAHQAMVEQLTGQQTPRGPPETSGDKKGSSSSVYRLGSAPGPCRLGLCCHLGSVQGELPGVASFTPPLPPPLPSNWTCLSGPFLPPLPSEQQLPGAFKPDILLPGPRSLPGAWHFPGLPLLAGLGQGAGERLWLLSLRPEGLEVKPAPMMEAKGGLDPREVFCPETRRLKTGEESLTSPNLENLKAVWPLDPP
# Method in brief: as §1
# ETS2 = target: T8, ETS2 (Homo sapiens, UniProt P15036 1-469)
# T8 sequence: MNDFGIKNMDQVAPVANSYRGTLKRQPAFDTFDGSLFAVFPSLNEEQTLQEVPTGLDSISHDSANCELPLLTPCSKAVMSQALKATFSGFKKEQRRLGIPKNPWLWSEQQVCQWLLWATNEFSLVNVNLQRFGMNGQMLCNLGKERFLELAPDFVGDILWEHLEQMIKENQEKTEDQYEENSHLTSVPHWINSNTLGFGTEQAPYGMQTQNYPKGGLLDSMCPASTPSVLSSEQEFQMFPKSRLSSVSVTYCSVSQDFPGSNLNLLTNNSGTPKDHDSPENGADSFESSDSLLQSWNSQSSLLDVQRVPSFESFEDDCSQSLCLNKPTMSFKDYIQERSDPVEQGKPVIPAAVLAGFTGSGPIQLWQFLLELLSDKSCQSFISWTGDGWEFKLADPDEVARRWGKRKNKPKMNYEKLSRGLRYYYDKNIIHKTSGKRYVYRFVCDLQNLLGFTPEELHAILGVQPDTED
# Method in brief: as §1
# SPDEF = target: T9, SPDEF (Homo sapiens, UniProt O95238 1-335)
# T9 sequence: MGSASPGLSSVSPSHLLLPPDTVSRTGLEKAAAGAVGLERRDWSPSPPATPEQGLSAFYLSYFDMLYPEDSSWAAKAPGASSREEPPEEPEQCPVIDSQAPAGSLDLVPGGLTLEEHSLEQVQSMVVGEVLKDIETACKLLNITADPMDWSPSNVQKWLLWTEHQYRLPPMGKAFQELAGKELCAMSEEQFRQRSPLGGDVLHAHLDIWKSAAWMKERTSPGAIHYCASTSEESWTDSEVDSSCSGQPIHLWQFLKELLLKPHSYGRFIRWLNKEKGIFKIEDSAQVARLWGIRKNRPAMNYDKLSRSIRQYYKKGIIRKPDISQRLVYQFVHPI
# Method in brief: as §1
# ETV7 = target: T10, ETV7 (Homo sapiens, UniProt Q9Y603 1-341)
# T10 sequence: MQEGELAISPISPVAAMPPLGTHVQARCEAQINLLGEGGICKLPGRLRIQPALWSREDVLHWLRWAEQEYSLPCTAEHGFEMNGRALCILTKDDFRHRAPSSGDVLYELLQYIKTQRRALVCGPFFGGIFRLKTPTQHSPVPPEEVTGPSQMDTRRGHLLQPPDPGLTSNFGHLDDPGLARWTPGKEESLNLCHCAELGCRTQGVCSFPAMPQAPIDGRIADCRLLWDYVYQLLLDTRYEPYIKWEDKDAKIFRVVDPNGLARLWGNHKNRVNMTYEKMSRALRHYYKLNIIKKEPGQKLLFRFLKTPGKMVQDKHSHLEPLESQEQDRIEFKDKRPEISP
# Method in brief: as §1
# ETV3 = target: T11, ETV3 (Homo sapiens, UniProt P41162-2 1-143)
# T11 sequence: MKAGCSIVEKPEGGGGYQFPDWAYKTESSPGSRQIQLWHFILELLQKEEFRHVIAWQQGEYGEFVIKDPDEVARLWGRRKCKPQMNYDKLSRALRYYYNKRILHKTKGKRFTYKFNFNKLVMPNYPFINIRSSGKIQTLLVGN
# Method in brief: as §1
# ETV6 = ETV6 (Homo sapiens, UniProt P41212 1-452)
# Method in brief: as §1
# ELF4, sequence (Q99607 whole entry): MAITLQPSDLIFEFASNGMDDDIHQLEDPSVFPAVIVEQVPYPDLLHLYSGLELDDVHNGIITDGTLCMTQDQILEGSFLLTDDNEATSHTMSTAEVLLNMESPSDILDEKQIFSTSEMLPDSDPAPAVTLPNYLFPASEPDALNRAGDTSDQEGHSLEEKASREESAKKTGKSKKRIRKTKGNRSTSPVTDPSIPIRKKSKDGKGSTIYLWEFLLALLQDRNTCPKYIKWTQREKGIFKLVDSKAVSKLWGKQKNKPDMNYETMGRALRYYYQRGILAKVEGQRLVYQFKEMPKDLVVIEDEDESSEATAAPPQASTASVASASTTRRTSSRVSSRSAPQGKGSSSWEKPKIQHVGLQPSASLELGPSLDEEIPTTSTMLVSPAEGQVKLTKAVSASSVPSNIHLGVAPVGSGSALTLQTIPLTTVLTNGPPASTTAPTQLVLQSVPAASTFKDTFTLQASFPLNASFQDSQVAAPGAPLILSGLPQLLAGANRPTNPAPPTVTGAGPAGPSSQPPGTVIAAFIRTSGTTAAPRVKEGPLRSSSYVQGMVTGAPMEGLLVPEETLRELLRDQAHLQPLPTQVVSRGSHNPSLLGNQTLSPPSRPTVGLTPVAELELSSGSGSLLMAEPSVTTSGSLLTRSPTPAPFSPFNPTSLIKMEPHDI
# ETV5, sequence (P41161 whole entry): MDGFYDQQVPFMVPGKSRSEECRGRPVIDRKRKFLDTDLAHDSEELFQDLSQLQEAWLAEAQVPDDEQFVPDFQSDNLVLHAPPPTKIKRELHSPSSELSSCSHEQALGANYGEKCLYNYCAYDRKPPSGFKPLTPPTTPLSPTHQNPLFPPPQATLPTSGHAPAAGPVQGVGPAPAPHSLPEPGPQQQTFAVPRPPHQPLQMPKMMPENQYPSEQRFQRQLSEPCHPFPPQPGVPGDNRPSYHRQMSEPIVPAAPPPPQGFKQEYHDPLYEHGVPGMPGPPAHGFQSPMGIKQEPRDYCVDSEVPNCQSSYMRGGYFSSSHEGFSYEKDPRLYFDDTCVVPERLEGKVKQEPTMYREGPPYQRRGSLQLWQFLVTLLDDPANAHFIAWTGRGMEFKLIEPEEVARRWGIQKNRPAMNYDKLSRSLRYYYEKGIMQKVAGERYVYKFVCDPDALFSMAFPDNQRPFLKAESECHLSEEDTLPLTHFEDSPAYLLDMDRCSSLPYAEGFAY
# ELF1, sequence (P32519 whole entry): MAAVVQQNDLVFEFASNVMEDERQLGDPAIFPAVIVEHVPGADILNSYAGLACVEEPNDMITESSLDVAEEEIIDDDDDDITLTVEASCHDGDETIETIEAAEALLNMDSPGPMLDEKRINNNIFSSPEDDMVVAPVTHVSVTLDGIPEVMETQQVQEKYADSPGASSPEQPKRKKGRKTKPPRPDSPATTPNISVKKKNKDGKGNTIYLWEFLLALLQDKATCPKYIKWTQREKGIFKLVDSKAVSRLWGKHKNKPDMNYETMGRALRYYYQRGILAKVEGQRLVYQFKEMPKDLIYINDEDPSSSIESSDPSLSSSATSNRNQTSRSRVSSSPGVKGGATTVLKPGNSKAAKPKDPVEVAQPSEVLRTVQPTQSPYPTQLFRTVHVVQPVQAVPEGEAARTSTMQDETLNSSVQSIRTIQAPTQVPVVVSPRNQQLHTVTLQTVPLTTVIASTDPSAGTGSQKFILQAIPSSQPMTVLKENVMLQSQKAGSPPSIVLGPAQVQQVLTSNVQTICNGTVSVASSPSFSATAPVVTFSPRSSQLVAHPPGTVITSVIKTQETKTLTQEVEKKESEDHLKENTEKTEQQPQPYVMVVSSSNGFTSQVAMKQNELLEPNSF
# SPIB, sequence (Q01892 whole entry): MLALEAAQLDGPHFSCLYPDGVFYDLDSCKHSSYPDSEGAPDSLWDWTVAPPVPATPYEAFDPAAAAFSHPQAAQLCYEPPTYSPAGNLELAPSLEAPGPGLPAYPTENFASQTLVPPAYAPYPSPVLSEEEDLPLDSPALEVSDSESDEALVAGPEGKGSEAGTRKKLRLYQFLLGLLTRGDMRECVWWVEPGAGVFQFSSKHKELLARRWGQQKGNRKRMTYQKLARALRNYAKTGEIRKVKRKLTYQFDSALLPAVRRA
# ETV6, sequence (P41212 whole entry): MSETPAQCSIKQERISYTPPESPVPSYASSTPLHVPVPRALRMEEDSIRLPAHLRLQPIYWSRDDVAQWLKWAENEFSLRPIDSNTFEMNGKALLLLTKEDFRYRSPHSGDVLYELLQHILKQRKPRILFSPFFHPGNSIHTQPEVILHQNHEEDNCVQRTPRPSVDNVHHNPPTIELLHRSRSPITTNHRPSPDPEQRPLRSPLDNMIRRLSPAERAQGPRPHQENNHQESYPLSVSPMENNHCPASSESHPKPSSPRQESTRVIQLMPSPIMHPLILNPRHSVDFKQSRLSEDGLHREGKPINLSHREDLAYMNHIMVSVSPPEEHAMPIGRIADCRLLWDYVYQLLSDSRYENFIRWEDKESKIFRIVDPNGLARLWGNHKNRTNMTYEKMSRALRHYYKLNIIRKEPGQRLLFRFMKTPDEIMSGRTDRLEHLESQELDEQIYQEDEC
# ETV1, sequence (P50549 whole entry): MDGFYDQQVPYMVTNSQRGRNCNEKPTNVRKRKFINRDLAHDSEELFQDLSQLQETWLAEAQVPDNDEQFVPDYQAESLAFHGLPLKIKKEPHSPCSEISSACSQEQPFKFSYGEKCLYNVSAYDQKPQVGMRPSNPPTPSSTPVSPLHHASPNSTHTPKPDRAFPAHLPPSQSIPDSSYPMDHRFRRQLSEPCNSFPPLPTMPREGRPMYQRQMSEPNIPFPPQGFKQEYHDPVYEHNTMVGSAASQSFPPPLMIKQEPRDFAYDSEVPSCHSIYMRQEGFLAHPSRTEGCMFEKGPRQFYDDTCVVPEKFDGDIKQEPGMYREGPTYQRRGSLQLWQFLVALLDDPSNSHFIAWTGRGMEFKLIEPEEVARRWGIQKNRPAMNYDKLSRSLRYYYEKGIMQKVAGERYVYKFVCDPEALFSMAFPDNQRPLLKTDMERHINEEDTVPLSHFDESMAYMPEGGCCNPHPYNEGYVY
sequence,measurement,setting,value
ACACGG,binding signal,ELK1,"1.03 fold enrichment (6-mer frequency, TF over GST control)"
same,binding signal,GABPA,"1.05 fold enrichment (6-mer frequency, TF over GST control)"
same,binding signal,ELF1,"1.06 fold enrichment (6-mer frequency, TF over GST control)"
same,binding signal,EHF,"1.05 fold enrichment (6-mer frequency, TF over GST control)"
same,binding signal,SPIB,"1.1 fold enrichment (6-mer frequency, TF over GST control)"
same,binding signal,ETV5,"1.04 fold enrichment (6-mer frequency, TF over GST control)"
same,binding signal,SPIC,"1.06 fold enrichment (6-mer frequency, TF over GST control)"
same,binding signal,ELF4,"1.05 fold enrichment (6-mer frequency, TF over GST control)"
same,binding signal,ELK4,"1.07 fold enrichment (6-mer frequency, TF over GST control)"
same,binding signal,ELF3,"1.06 fold enrichment (6-mer frequency, TF over GST control)"
same,binding signal,ETV1,"1.1 fold enrichment (6-mer frequency, TF over GST control)"
same,binding signal,ETV3L,"1.06 fold enrichment (6-mer frequency, TF over GST control)"
same,binding signal,ETS2,"1.08 fold enrichment (6-mer frequency, TF over GST control)"
same,binding signal,SPDEF,"1.17 fold enrichment (6-mer frequency, TF over GST control)"
same,binding signal,ETV7,"1.03 fold enrichment (6-mer frequency, TF over GST control)"
same,binding signal,ETV3,"1.13 fold enrichment (6-mer frequency, TF over GST control)"
same,binding signal,ETV6,"1.06 fold enrichment (6-mer frequency, TF over GST control)"
